Measurements taken from PubChem BioAssay AID488969 (Vanderbilt High Throughput Screening Facility, 2010).
Over roughly 110,000 compounds, “z-score” has its median near -0.1; the highest 2% begin near 2. The full list was thinned out, with the highest values kept by preference. Active and inactive are the calls of the source.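 How the source made its calls: active means z-score in the third read window above 3 or below -3; inactive means the rest.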

Target: Metabotropic glutamate receptor 8 (Rattus norvegicus) (UniProt P70579)
Sequence (P70579 whole entry, looked up): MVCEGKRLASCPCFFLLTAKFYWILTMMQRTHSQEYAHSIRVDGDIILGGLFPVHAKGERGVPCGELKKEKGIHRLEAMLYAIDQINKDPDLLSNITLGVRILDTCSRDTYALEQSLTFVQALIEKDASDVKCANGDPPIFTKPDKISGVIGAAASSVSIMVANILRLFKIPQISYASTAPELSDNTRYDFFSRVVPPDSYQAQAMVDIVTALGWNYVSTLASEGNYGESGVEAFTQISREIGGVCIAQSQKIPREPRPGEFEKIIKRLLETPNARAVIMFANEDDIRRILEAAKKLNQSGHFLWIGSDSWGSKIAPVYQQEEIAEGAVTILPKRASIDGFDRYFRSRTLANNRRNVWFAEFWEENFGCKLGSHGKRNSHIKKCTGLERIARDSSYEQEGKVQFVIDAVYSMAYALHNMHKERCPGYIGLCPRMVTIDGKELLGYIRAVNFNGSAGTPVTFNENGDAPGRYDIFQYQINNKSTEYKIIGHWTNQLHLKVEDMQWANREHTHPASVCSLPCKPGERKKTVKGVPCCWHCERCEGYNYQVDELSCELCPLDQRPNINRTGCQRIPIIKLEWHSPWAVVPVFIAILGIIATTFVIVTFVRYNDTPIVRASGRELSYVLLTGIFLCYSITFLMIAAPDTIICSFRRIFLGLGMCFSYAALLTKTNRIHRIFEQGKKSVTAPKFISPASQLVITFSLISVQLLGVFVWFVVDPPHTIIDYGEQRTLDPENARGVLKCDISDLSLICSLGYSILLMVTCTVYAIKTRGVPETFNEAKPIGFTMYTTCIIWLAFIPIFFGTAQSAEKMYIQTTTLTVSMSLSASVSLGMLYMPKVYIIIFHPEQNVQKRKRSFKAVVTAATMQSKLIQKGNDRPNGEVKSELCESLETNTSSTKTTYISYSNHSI
Experiment: mGluR8 Gi/Go-coupled signaling modulation – cell-based, rat, thallium flux, HTS, primary screen (AID 488969)
Conditions: HEK293 rat mGluR8, GIRK (G protein-gated inwardly rectifying potassium channel) thallium flux, FluoZin2; at 10 µM; stronger effect = higher value; submaximal glutamate (EC20) added with thallium

| SMILES | z-score |
| --- | --- |
| COc1ccc(-c2noc(-c3ccccc3Cl)n2)cc1OC | -0.738 |
| Cc1cc(N2CCOCC2)n2nc(C)c(-c3ccccc3)c2n1 | 4.01 (active) |
| CCSC(=O)NC12CC3CC(CC(C3)C1)C2 | -0.316 |
| Cc1ccc(-c2ccc(/C=N/NC(=S)Nc3ccccc3)o2)cc1[N+](=O)[O-] | 0.442 |
| Cn1c(=O)oc2cc(S(=O)(=O)NC3CCCc4ccccc43)ccc21 (configuration not stated) | 0.254 |
| CC(C)C(c1nnnn1Cc1ccco1)N1CCN(C2CCCC2)CC1 (configuration not stated) | -0.255 |
| CCc1cc(=O)oc2cc3oc(C)c(C)c3cc12 | -0.296 |
| O=C(Nc1ccc2c(c1)OCO2)C1CC(c2ccc(Cl)cc2)=NO1 (configuration not stated) | -0.0412 |
| CCc1ccc2c(c1)c(N=NC1=NC(=O)CS1)c(O)n2C | 2.09 |
| COc1ccc(CO/N=C/c2c(C)[nH]c(=O)[nH]c2=O)cc1 | 3.36 (active) |
| Cc1ccccc1Nc1nc2ccccc2s1 | 0.103 |
| COc1ccccc1CNC(=O)/C=C/c1cc2c(cc1Br)OCO2 | -0.0108 |
| O=C(NCc1cccnc1)c1ccc2c(=O)n(CCCN3CCCC3=O)c(=S)[nH]c2c1 | -0.116 |
| C=CCNC(=S)NC1CC(C)(C)NC(C)(C)C1 | 0.609 |
| O=C(/C=C/c1ccccc1)NC(NC(=S)Nc1cccc(O)c1)C(Cl)(Cl)Cl (configuration not stated) | 2.09 |
| COCCNC(=O)c1ccccc1-c1nc(-c2ccccc2OC)no1 | 0.0674 |
| Cc1ccc(-n2c(SCC(N)=O)nc3c(c2=O)C2(CCCC2)Cc2ccccc2-3)cc1 | -0.348 |
| Cc1ccc(CNc2oc(-c3ccco3)nc2C#N)cc1 | -0.32 |
| COc1cc(NC(=O)c2cc(OC)c(OC)c(OC)c2)c(OC)cc1NC(=O)CN1CCCCC1 | -2.33 |
| CC(C)CN(/C=N/c1sc2c(c1C#N)CCCCC2)CC(C)C | 2.9 |
| Cc1ccc(-n2c(Cc3cccn3C)nnc2SCC(=O)NC2CCCCC2)cc1 | 0.061 |
| CCCn1c(SCc2nc(-c3cccs3)no2)nnc1-c1ccncc1 | 0.141 |
| CCC1CCCCN1S(=O)(=O)c1ccc(S(=O)(=O)N(Cc2ccccn2)CC2CCCO2)cc1 (configuration not stated) | -0.251 |
| O=C(NN=C(Cc1ccccc1)Cc1ccccc1)c1ccc(F)cc1 | 4.71 (active) |

| SMILES | z-score |
| --- | --- |
| Cn1cc(CNC(=O)C2CCCCC2)cn1 | -0.556 |
| CCOC(=O)c1[nH]c(C)c(C(=O)NC2CCCCC2)c1C | 3.27 (active) |
| COC(=O)c1ccc(N2CCN(S(=O)(=O)c3ccccc3)CC2)c([N+](=O)[O-])c1 | -0.111 |
| CC1Cc2ccccc2N1C(=S)Nc1ccc(S(N)(=O)=O)cc1 (configuration not stated) | 0.0257 |
| O=C(Nc1cccc(C(=O)N2CCOCC2)c1)c1ncn[nH]1 | -0.145 |
| c1ccc(N(c2ccccc2)c2nc(-n3ccnc3)nc(-n3ccnc3)n2)cc1 | -0.953 |
| Cc1cc(Cl)ccc1OC(C)C(=O)Nc1ccc([N+](=O)[O-])cn1 (configuration not stated) | 2.07 |
| Cc1ccc(NC(=O)N2CCC(C(N)=O)CC2)cc1 | 0.0373 |
| CC(=O)Nc1ccc(SCC(=O)c2cc(C)n(-c3ccccc3)c2C)cc1 | 0.162 |
| Cc1c(NCc2cc(Cl)ccc2O)c(=O)n(-c2ccccc2)n1C | -0.0479 |
| CC1=C(Sc2ccccn2)C(=O)NC(C)(C)C1 | 0.338 |
| CC(C)=CC(=O)Nc1nnc(C)s1 | 0.00638 |
| CSc1cccc(NC(=O)CN(c2cccc(C)c2)S(C)(=O)=O)c1 | 0.00929 |
| CCOC(=O)Nc1nnc(-c2ccc(OC)cc2)s1 | 0.0823 |
| COCCN1C(=O)c2ccccc2C(C(=O)NCC2CCCO2)C1c1c[nH]c2ccccc12 (configuration not stated) | -0.121 |
| Cc1ccc(OCC(=O)Nc2sc3c(c2C#N)CCC3)cc1C | -0.0369 |
| COc1cc(NC(=O)CS(=O)(=O)c2ccc(C)cc2)cc(OC)c1OC | 3.72 (active) |
| C=CCC(NCc1ccccc1)c1ccc(C)o1 (configuration not stated) | 0.143 |
| CCN(CC)C(=O)Cn1nc(C)c2ccccc2c1=O | -0.346 |
| Cc1onc(-c2ccccc2)c1C(=O)NNC(=S)NC(=O)c1ccc(Cl)cc1Cl | 0.272 |
| OCCCCNCc1ccc(OCc2ccccc2Cl)cc1 | 2.17 |
| COc1ccc(-c2nc(N)n[nH]2)cc1 | -0.101 |
| COc1ccc(/C=N/NC(=S)NC2CCS(=O)(=O)C2)cc1 (configuration not stated) | -0.113 |
| CCOC(=O)c1nnc(-c2ccccc2)nc1Oc1ccccc1Cl | -0.346 |

| SMILES | z-score |
| --- | --- |
| CC(C)C(=O)NCCSc1c[nH]c2ccccc12 | -0.143 |
| O=Cc1cccn1Cc1ccc(Cl)cc1Cl | -0.152 |
| COc1ccc(C(=O)Nc2ccc3c(c2)OCCO3)cc1 | -0.168 |
| CC(C)NC(=O)c1cccc(Br)c1 | -0.0557 |
| CCc1ccc(/C=C\C(=O)N2CCc3ccccc3C2)cc1 | -0.105 |
| CC(=O)/C=C\c1cn(-c2ncc(C(F)(F)F)cc2Cl)c2ccccc12 | -0.119 |
| O=C(N/N=C/c1ccc(Cl)cc1Cl)Nc1ccccc1 | -0.276 |
| COc1cc(OC)cc(-c2cc3nc(C)c(CCC(=O)O)c(=O)n3[nH]2)c1 | 0.713 |
| O=C(NC1CC1)c1ccc2c3c(cccc13)CC2 | -0.311 |
| CC(=O)N=C1SC2CS(=O)(=O)CC2N1c1ccc(-c2nc3ccc(C)cc3s2)cc1 (configuration not stated) | 0.0589 |
| Cc1c(NC(=O)c2cnn3c(C(F)(F)F)cc(-c4ccco4)nc23)c(=O)n(-c2ccccc2)n1C | 0.95 |
| CN(C)CCN1C(=O)c2oc3ccccc3c(=O)c2C1c1ccc(F)cc1 (configuration not stated) | 1.86 |
| CC1CCN(CCCCOc2ccc(C(=O)c3ccccc3)cc2)CC1 | 2.47 |
| CCC(=O)NC(c1cccs1)c1cc([N+](=O)[O-])c2cccnc2c1O (configuration not stated) | -0.0253 |
| O=C(NC(=S)Nc1ccccc1N1CCOCC1)c1sc2ccccc2c1Cl | 1.18 |
| CCN(CC)CCCn1c(=S)[nH]c2ccccc2c1=O | 0.126 |
| Cc1cc(C(=O)COc2ncnc3sccc23)c(C)n1C | 2.04 |
| COC(=O)c1ccc(NC(=O)CNCc2ccncc2)cc1 | -0.143 |
| C=CCn1c(NC(=O)CC)c(C(=O)OCC)sc1=S | -0.979 |
| O=C(NCc1ccco1)c1cc(-c2cccc(Cl)c2)on1 | 0.0775 |
| Cc1ccc(C(=O)N/N=C/C2=Cc3ccccc3OC2C)cc1 (configuration not stated) | 3.08 (active) |
| CSc1nc(N2CCCC2)c2c(c1C#N)CC(C)(C)OC2 | -0.933 |
| CN(Cc1ccccc1)C(=S)NC(=O)C1CCCCC1 | 1.47 |
| NC(=O)c1sc2nc(-c3ccco3)ccc2c1N | -0.321 |
